From PubChem BioAssay (NCI)
Compounds without any hit were thinned out: in the full panel of roughly 83,000, 20% have a hit.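 Activity criterion: percent growth below 10, measured after cells in 96-well plates were exposed to a single compound concentration for 48 hours.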 Unmarked numbers belong to inactive results. Calls of active or inactive are those of the source.

Tests used:
Assay in all cases: NCI-60 one-dose screen, 48 h (100 = growth as untreated, 0 = no growth, -100 = all killed)
Conditions in all cases: 10 µM unless noted
SK-MEL-2 melanoma = system: SK-MEL-2 melanoma
EKVX NSCLC = system: EKVX NSCLC
SN12C renal = system: SN12C renal
UO-31 renal = system: UO-31 renal
TK-10 renal = system: TK-10 renal
ACHN renal = system: ACHN renal
CAKI-1 renal = system: CAKI-1 renal
A498 renal = system: A498 renal
CCRF-CEM leukemia = system: CCRF-CEM leukemia
MOLT-4 leukemia = system: MOLT-4 leukemia
RPMI-8226 leukemia = system: RPMI-8226 leukemia
OVCAR-8 ovarian = system: OVCAR-8 ovarian
OVCAR-5 ovarian = system: OVCAR-5 ovarian
OVCAR-4 ovarian = system: OVCAR-4 ovarian
SK-OV-3 ovarian = system: SK-OV-3 ovarian
IGROV1 ovarian = system: IGROV1 ovarian
OVCAR-3 ovarian = system: OVCAR-3 ovarian
HS 578T breast = system: HS 578T breast
NCI/ADR-RES ovarian = system: NCI/ADR-RES ovarian

Compound | growth (SK-MEL-2 melanoma) | growth (EKVX NSCLC) | growth (SN12C renal) | growth (UO-31 renal) | growth (TK-10 renal) | growth (ACHN renal) | growth (CAKI-1 renal) | growth (A498 renal) | growth (CCRF-CEM leukemia) | growth (MOLT-4 leukemia) | growth (RPMI-8226 leukemia) | growth (OVCAR-8 ovarian) | growth (OVCAR-5 ovarian) | growth (OVCAR-4 ovarian) | growth (SK-OV-3 ovarian) | growth (IGROV1 ovarian) | growth (OVCAR-3 ovarian) | growth (HS 578T breast) | growth (NCI/ADR-RES ovarian)
CCCCN(C)N=Nc1ccc(C(N)=O)cc1 | 107% | 96.2% | 96.7% | 57.1% | 111% | 107% | 59% | 89.7% | 110% | 87.7% | 114% | 107% | 99.2% | 107% | 121% | 89.1% | 103% | 101% | 106%
CCN1C(=O)N(CC)C2Nn3c(s/c(=C4\C(=O)N(CCC(C)C)c5ccccc54)c3=O)=NC21 (centres undefined) | 87.7% | 67.1% | 89.3% | 54.3% | 38.3% | 67.6% | 51.3% | 72.9% | 57.1% | 85.5% | 73.7% | 86% | 102% | 63.5% | 98.7% | 63.8% | 75.8% | 81.4% | 57.8%
COc1ccc(-c2ncnc3c2ncn3CC#CCCl)cc1 | 53.4% | 115% | 46.3% | -86.7% (active) | 69.8% | 52.8% | 61.8% | 55.7% | 19.1% | 4.95% (active) | 34.7% | 65.3% | 97.7% | 51.1% | 85.8% | 46.2% | 53.4% | 107% | 56.2%
COc1cccc(-c2nn(-c3ccccc3)cc2-c2ccnc(N3CCOCC3)c2)c1 | 96.7% | 82.2% | 98% | 66.2% | 92% | 84.3% | 81.4% | 71.7% | 97.8% | 59.2% | 67.9% | 96.6% | 94.7% | 84.2% | 87.9% | 79.5% | 95.5% | 115% | 77.5%
CNCCCC12CCC(c3ccccc31)c1ccccc12 | 100% | 87.9% | 73.4% | 58% | 80.2% | 80.6% | 83.4% | 93.7% | 84.7% | 89.6% | 91% | 99.7% | 90.2% | 86.8% | 85.2% | 82.7% | 107% | 87.3% | 89.5%
CCOc1c(B(O)O)cccc1-c1nc2ccc3[nH]ncc3c2c2c1CCCC2 | 113% | 47.5% | 62.7% | 29.9% | 19.7% | 51.1% | -26.9% (active) | 61.8% | 44% | 28.8% | 39.5% | 65% | 74.7% | 93.3% | 72% | 77.6% | 113% | 34.5% | 62.7%
Cc1onc2c(-c3ccccc3)n[nH]c(=O)c12 | 135% | 62.8% | 101% | 106% | 78.9% | 107% | 74.1% | 90.2% | 106% | 76% | 107% | 116% | 98.8% | 108% | 87.1% | 140% | 106% | 127% | 106%
COc1ccc(OC)c(/C=C/C(=O)N/N=C/c2ccc(Cl)cc2)c1 | 22.3% | 43.1% | 46.2% | 30.1% | 51% | 48.4% | 41.8% | 12.5% | 13.7% | 26.3% | 21.3% | 21% | 28.4% | 40.2% | -4.93% (active) | 17.9% | -43.4% (active) | -1.72% (active) | 3.82% (active)
COc1ccc2c(c1)c(-c1ccc(-c3cn(C)c4ccc(OC)cc34)o1)cn2C | 45% | 46.1% | 75.8% | -8.28% (active) | 83.3% | 36.3% | 37.2% | 85.3% | 61.8% | 63.5% | 25.5% | 39.4% | 36.8% | -42.3% (active) | 93.4% | 70.2% | 23.2% | -31.2% (active) | 38.7%
NS(=O)(=O)c1ccc(-n2nc(-c3ccc(Cl)cc3)c3ccccc3c2=O)cc1 | 110% | 82.5% | 93.4% | 52.6% | 152% | 94.8% | 95.9% | 123% | 70.3% | 59.5% | 84.6% | 96.9% | 93.7% | 93.7% | 96.9% | 75.5% | 108% | 88.7% | 86.2%
CCCCNc1nc(NN2C(=O)c3cccc4cccc(c34)C2=O)nc(-n2cnc3ccccc32)n1 | 99% | 71.8% | 90.5% | 44.1% | 100% | 81.3% | 75.6% | 35.9% | 96.3% | 77.4% | 86.9% | 93.3% | 83.8% | 67.7% | 99.3% | 80.4% | 86.3% | 81.9% | 91.5%
O=C(CSc1nc2ccccc2[nH]1)Nc1cccc(Cl)c1 | 104% | 94.7% | 93% | 77.6% | 109% | 99.2% | 80.7% | 73.3% | 104% | 117% | 102% | 106% | 98.7% | 95.7% | 97.9% | 96.2% | 102% | 91.9% | 103%
CN(C)c1ccc(/C=N\Nc2cc(=O)[nH]c3ccc(Cl)cc23)cc1 | 91.2% | 85.7% | 104% | 67.9% | 127% | 95.2% | 90.9% | 123% | 95.4% | 87.1% | 93.2% | 93.4% | 101% | 121% | 82.9% | 75.3% | 108% | 82.8% | 99.8%
NC[C@@H]1O[C@H](O[C@@H]2[C@@H](CO)OC(O[C@@H]3[C@@H](O)[C@H](N)C[C@H](N)[C@H]3OC3O[C@H](CN)[C@@H](O)[C@H](O)[C@H]3N)[C@@H]2O)[C@H](N)[C@@H](O)[C@@H]1O (some centres undefined) | 125% | 98.4% | 117% | 109% | 120% | 105% | 99.5% | 108% | 97.5% | 112% | 104% | 98% | 104% | 107% | 119% | 110% | 111% | 111% | 105%
COc1ccc(/C=C/c2c(C(=O)/C=C/c3ccc(Cl)cc3)c(C)nc3ccccc23)cc1 | 45.7% | 47.9% | 17.2% | -21.3% (active) | 56.2% | 13.5% | 29.5% | 39.6% | 5.29% (active) | 4.01% (active) | -28.6% (active) | 20.9% | 16.9% | 40.6% | 64.5% | 13.6% | -4.96% (active) | 34.4% | 12.4%
Cc1nc2ccccc2c(/C=C/c2ccc(Cl)cc2)c1C(=O)/C=C/c1ccc(C(F)(F)F)cc1 | -31.9% (active) | -60.1% (active) | -70.7% (active) | -100% (active) | -82.8% (active) | -100% (active) | -95.4% (active) | -89.5% (active) | 8.6% (active) | 0.0825% (active) | -30.7% (active) | 2.79% (active) | -41.6% (active) | -91% (active) | -79.9% (active) | -85.5% (active) | -85.8% (active) | -17.3% (active) | -5.17% (active)
